An excerpt weighted towards active compounds, which were near 11% of everything screened.
HPGD block: HPGD (human) dehydrogenase inhibition; P15428; purified HPGD, NADH fluorescence kinetic, PGE2 substrate; Potency, µM, for the others: at the highest dose activity change, negative = inhibition, actives largely listed as inhibitors; hit rate 4.3% among 150,000; AID 894; note: potency is the fitted concentration of half-maximal effect
Target sequence (P15428 whole entry, looked up): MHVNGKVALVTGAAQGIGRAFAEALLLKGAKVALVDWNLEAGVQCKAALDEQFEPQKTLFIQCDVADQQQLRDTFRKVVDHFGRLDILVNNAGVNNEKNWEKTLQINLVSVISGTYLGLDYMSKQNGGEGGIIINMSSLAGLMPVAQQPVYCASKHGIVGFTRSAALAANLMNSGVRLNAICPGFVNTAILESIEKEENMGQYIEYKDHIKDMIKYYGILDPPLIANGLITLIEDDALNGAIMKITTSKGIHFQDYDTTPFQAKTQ
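20 nM HPGD preincubated 15 min at room temperature with compound in 50 mM Tris-HCl pH 8, 0.01% Tween 20. Started with 1 mM NAD+ and 30 uM prostaglandin E2; NADH fluorescence (360/450 nm) read 5 times over 30-s intervals, last minus first.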
ALDH1A1 block: inhibitors of human aldehyde dehydrogenase 1A1. P00352. Purified ALDH1A1, NADH fluorescence, propionaldehyde substrate. Potency, µM (doses to about 75.3 µM), for the others: at the top dose activity, negative = inhibition, usual class: inhibitors. hit rate 7.3% among 220,000. AID 1030;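 note: potency is the fitted concentration of half-maximal effect; plate controls were no enzyme wells and a reference inhibitor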
PNC assembly inh: perinucleolar compartment assembly inhibition; activity change (PNC), negative = inhibition, % at 10 µM; AID 2417; PC3M PTB-GFP, PNC prevalence imaging, 16 h; active compounds read low; hit rate 3.1% among 140,000;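 active = readout at or below -70, meaning at least 70% loss of cells showing the perinucleolar compartment, a nuclear body marking cancer cells; inconclusive = readout between -30 and a set limit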;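 note: plate controls were DMSO wells for no effect and camptothecin positive control wells for full effect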
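Read-out is percentage of cells bearing a perinucleolar compartment, from automated 20x imaging of fixed, Hoechst-stained PC3M PTB-GFP cells. Cells were seeded 4 h, then exposed 16 h to compound (23 nl of library stock) in duplicate plates.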
An asterisk follows results filed as active; ? = inconclusive; nt = no result given; ! = a repeat was not active; [ ] = dose if it differs, or a comment. Unless noted, calls come from the whole dose curve; as a rule, active = well fitted inhibition curve with a large enough effect (not every such curve was filed as active); inconclusive = small, poorly fitted or top-dose-only effect, or another doubt; inactive = no such curve, though single readings can be large or run the other way. Unless noted, % is set by controls: 0 for no effect and ±100 for the full control effect.

SMILES	HPGD block	ALDH1A1 block	PNC assembly inh
Cc1cc(C)c(C#N)c(OCC(=O)c2ccccc2)n1	22µM*	6.3µM*	?
CCN(CC)c1ccc(C(=O)OCC(=O)Nc2cccc(S(=O)(=O)NC3=NCCCCC3)c2)cc1	28µM*	?	?
CCCCC(=O)NNC(=S)NCc1ccccc1	nt	0%	nt
COCCn1c(=O)c(-c2cc(F)cc(F)c2)nc2cnc(OCc3ccccc3)nc21	-11%	?	nt
Cc1ccc(C2=NC(=O)/C(=C/c3cc(O)c(O)c(Br)c3)S2)cc1	nt	10µM*	nt
Cc1[nH]c2ccccc2c1C(=O)CCl	nt	0.25µM*	nt
Cc1ccc([N+](=O)[O-])c(NC2OC(CO)C(O)C2O)c1 (stereo not drawn)	nt	-2%	nt
CC(C)C[C@@H](CC(=O)N[C@@H](CCC(=O)O)CC(=O)O)NC(=O)[C@@H]1CNCC[C@H]1NC(=O)C[C@@H](NC(=O)C[C@H](CO)NC(=O)[C@@H]1CNCC[C@H]1N)C(C)C	-1%	-2%	nt
COc1cc2c(cc1C1NC(=S)NC(C)=C1C(=O)N(C)C)CCCC2 (stereo not drawn)	-9%	3%	47
Cc1ccc(C2CC(c3ccc(NS(C)(=O)=O)cc3)=NN2C(=O)c2ccco2)cc1 (stereo not drawn)	-13%	?	9
COc1ccc(OCCN2C(=O)c3ccccc3C2=O)cc1	nt	-4%	nt
O=c1oc2c3c4c(cc2s1)CCCN4CCC3	22µM*	25µM*	8
CCSC1=C(C#N)C2(CCCCC2)C(C#N)=C(N)N1	-3%	10µM*	30
CCOc1ccc(NS(=O)(=O)c2ccc(N)cc2)cc1	-10%	6%	25
COCCNC(=O)CSc1nnc(CCCN2C(=O)c3cccc4cccc(c34)C2=O)n1-c1ccccc1	-17%	-13%	?
N#Cc1ccc(NC(=S)NCCN2CCOCC2)cc1	nt	7%	nt
CCOC(=O)c1nc(C)sc1-c1ccnn1S(=O)(=O)c1ccc(Cl)cc1Cl	nt	-14%	nt
C/C(CCN1CCCc2nc(C)c(C)cc21)=N\OC[C@@H](C)[C@H](OCc1ccccc1)C(C)C	nt	-10%[13.5 µM]	nt
Cc1ccc(-n2c(=S)[nH]c3c(oc4ccccc43)c2=O)cc1	nt	8%	23
C/C(=N\NC(=O)CCC(=O)Nc1ccc(C)c(C)c1)c1cccs1	nt	2%	nt
O=C(CSc1ccccc1)NCCSCc1ccccc1	-27%	-2%	?
CC(C)CC(=O)CC1(O)C(=O)Nc2ccccc21 (stereo not drawn)	nt	18%	nt
CCCC(=O)Nc1ccc(C(=O)n2ccc(C)n2)cc1	nt	16%	nt
Clc1ccc(Cn2cc(/C=N/n3cnnc3)c3ccccc32)c(Cl)c1	-9%	1%	-13
O=S(=O)(c1ccc(N2CCOCC2)cc1)N1CCOCC1	-8%	10%	1
SMILES	HPGD block	ALDH1A1 block	PNC assembly inh
O=C(CCN1C(=O)c2ccccc2S1(=O)=O)Nc1ccc2c(c1)OCCO2	-16%	6.3µM*	10
CCOc1ccc(C(=O)N2CCN(c3cccc(Cl)c3)CC2)cc1	nt	4%	nt
CCn1c(-c2ccc(C)cc2)n[nH]c1=S	-18%	-4%	10
COC(=O)CN1C(=O)C(O)(CC(=O)c2ccc(C)o2)c2ccccc21 (stereo not drawn)	5%	7.9µM*	46
COc1ccccc1N/N=C/c1ccc2c(c1)OCO2	16µM*	?	?
O=C(O)c1ccccc1-c1ccccc1C(=O)Nc1ccc2c(c1)Cc1cc(F)ccc1-2	-15%	-4%[13.5 µM]	nt
COc1ccc2nc(NNC(=O)COc3ccccc3)sc2c1	nt	20µM*	nt
O=C(c1ccc(F)cc1)C(C(=O)N1CCCCC1)n1ccccc1=O (stereo not drawn)	nt	6%	nt
Cc1nc(C)c(/C(O)=C/c2nc3ccc([N+](=O)[O-])cc3oc2=O)o1	nt	0.4µM*	nt
O=C1OC(/C=C/c2ccccc2)=NC/1=C\c1cccnc1	nt	5%	nt
O=C(NC1CCCCC1)C(c1cccnc1)N(C(=O)c1csnn1)C1CCCC1 (stereo not drawn)	-11%	8%	-100*
O=S(=O)(NCCOc1ccc(F)cc1)c1ccc2c(c1)OCCO2	-2%	?	-4
Cc1nn(-c2ccccc2)c(C)c1/C=N/NC(=O)c1cc(-c2ccc(Br)s2)[nH]n1	?	?	-27
Cc1noc(C)c1COc1ccc(CC(=O)NCc2ccccc2)cc1	nt	14%	nt
c1ccc(OCCSc2nnnn2C2CCCCC2)cc1	-16%	?	3
Cc1cnc(C(=O)Nc2ccc(N3CCOCC3)cc2)cn1	-9%	?	-100*
CCOc1ccc2nc3c(cc2c1)CN(CCOC)C(=NCCOC)S3	-3%	4%	23
CCC(C)(C)NC(=O)CCCSc1nc2ccccc2s1	nt	-6%	nt
c1nnc2c3c4c(sc3ncn12)CCCC4	-2%	22%	3

Source: PubChem (National Center for Advancing Translational Sciences (NCATS))
